Experimental findings from the supplement of paper PMC12067093, “Discovery and optimisation of a covalent ligand for TRIM25 and its application to targeted protein ubiquitination” (Chemical Science, 2025) are described below.

The full data set covers some 21,000 targets. This sample favours those with the largest changes.
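Further: competitive profiling in live THP-1 cells: cysteine peptides tagged with an iodoacetamide desthiobiotin (IA-DTB) probe, intensity after compound treatment relative to DMSO-treated cells.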

Chain of UniProt O75446 (O75446 whole entry, looked up): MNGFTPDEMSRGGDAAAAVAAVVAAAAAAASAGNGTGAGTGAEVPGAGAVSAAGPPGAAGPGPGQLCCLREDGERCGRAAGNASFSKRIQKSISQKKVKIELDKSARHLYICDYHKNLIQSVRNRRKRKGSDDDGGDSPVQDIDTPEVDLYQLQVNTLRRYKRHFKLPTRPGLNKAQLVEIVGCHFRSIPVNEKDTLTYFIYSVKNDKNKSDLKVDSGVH
Chain of UniProt Q8NBX0 (Q8NBX0 whole entry, looked up): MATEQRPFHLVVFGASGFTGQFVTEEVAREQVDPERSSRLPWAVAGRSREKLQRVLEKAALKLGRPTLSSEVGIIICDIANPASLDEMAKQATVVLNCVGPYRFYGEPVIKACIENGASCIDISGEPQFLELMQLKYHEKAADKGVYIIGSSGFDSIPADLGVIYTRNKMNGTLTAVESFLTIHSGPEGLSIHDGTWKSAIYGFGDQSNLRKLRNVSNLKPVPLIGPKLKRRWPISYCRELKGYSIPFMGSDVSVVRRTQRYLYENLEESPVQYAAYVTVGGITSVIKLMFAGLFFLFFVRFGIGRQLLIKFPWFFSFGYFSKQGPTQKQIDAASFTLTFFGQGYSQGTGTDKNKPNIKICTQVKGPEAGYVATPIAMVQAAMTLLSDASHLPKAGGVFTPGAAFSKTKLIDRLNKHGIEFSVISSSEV
Chain of UniProt Q5VWQ0 (Q5VWQ0 whole entry, looked up): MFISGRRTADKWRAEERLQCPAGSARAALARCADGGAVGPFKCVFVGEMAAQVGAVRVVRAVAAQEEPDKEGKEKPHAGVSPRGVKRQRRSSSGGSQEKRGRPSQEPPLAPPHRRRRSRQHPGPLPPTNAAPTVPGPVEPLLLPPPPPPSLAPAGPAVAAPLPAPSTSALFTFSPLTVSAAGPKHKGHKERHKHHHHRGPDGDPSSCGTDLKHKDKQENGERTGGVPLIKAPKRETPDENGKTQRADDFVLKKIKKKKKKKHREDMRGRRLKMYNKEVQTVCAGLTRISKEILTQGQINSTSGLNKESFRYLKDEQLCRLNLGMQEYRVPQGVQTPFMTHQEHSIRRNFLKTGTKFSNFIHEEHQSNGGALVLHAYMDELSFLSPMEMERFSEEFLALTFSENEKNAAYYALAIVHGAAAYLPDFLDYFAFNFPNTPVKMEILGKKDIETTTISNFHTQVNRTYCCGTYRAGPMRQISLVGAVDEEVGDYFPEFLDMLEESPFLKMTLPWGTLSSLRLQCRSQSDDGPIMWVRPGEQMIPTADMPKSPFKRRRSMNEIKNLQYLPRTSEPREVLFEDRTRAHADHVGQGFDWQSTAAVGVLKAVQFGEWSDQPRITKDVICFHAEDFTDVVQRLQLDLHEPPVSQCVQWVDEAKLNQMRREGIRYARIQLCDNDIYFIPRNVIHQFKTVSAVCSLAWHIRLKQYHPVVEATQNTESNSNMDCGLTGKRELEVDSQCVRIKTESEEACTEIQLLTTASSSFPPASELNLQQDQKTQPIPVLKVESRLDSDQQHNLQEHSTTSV
Chain of UniProt Q9ULF5 (Q9ULF5 whole entry): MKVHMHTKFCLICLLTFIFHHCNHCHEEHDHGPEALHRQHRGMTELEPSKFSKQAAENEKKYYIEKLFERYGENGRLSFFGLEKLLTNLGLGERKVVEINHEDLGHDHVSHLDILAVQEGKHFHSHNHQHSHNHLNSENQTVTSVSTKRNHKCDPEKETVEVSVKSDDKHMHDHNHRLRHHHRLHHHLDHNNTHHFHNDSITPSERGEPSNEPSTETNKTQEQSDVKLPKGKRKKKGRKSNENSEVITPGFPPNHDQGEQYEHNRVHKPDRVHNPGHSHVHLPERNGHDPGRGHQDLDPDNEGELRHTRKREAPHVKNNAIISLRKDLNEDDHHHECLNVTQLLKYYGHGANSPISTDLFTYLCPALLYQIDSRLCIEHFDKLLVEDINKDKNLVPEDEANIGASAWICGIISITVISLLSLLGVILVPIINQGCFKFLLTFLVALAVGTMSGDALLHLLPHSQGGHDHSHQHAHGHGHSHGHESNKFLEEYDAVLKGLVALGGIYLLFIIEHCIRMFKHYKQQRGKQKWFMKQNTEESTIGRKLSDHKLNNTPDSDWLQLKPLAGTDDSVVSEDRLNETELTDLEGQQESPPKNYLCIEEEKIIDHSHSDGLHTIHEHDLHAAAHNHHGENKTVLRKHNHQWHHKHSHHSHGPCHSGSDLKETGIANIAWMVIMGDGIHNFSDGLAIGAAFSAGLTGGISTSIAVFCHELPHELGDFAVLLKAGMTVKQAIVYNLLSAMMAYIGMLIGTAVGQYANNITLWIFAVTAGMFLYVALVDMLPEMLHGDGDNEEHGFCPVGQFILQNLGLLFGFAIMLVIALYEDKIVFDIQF
Chain of UniProt Q9H7B4 (Q9H7B4 whole entry, looked up): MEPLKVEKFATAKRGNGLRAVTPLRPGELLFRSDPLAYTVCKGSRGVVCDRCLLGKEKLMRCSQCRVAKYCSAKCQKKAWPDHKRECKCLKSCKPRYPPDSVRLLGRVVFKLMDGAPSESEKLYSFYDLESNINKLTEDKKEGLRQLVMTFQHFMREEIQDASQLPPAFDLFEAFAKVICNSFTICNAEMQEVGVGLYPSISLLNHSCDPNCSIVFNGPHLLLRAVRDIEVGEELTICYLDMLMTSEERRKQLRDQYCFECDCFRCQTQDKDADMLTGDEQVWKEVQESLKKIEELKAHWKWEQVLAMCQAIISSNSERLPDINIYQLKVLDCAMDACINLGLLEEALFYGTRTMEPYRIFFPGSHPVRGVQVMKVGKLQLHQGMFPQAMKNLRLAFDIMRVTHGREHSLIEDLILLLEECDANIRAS
Chain of UniProt Q9UQE7 (Q9UQE7 whole entry, looked up): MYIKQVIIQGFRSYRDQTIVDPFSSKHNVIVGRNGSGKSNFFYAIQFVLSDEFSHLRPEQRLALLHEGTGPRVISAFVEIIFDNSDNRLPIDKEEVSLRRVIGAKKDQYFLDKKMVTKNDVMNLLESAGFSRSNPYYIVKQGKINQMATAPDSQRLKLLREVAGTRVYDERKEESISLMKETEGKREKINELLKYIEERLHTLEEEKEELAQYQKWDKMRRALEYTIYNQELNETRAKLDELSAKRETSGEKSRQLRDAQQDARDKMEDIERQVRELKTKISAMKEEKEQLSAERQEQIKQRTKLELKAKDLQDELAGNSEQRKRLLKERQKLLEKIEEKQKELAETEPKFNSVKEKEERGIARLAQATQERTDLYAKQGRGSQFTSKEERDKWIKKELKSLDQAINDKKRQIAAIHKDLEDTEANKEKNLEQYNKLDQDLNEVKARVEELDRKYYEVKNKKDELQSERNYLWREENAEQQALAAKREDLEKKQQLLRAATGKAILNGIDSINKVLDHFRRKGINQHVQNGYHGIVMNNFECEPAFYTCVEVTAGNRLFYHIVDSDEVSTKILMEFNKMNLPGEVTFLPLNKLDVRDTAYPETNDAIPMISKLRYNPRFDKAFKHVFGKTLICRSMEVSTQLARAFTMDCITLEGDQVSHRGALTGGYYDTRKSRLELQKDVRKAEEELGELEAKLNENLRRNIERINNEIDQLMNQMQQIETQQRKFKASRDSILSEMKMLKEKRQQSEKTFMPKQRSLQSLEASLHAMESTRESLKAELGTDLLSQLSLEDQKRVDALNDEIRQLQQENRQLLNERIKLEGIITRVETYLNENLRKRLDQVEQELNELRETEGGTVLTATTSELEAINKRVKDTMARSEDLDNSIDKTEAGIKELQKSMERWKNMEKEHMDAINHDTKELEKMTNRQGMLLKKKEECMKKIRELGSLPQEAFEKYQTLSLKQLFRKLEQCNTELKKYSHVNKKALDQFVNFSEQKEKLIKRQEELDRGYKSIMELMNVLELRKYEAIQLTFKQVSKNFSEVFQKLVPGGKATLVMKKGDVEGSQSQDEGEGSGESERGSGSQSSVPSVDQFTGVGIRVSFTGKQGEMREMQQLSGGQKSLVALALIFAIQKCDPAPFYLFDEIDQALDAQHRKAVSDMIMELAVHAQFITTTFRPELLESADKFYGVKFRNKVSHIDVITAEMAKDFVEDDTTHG
Chain of UniProt Q9UBE0 (Q9UBE0 whole entry, looked up): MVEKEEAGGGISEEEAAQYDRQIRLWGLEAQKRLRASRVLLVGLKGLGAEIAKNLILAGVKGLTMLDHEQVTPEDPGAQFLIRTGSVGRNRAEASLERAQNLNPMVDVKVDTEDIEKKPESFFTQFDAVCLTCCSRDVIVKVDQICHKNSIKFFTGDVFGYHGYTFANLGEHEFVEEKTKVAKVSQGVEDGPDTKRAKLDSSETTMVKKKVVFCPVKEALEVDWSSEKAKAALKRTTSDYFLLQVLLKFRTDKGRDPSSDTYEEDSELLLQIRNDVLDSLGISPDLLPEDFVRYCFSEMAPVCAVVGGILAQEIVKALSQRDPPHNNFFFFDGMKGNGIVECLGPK
Chain of UniProt Q9HAU4 (Q9HAU4 whole entry, looked up): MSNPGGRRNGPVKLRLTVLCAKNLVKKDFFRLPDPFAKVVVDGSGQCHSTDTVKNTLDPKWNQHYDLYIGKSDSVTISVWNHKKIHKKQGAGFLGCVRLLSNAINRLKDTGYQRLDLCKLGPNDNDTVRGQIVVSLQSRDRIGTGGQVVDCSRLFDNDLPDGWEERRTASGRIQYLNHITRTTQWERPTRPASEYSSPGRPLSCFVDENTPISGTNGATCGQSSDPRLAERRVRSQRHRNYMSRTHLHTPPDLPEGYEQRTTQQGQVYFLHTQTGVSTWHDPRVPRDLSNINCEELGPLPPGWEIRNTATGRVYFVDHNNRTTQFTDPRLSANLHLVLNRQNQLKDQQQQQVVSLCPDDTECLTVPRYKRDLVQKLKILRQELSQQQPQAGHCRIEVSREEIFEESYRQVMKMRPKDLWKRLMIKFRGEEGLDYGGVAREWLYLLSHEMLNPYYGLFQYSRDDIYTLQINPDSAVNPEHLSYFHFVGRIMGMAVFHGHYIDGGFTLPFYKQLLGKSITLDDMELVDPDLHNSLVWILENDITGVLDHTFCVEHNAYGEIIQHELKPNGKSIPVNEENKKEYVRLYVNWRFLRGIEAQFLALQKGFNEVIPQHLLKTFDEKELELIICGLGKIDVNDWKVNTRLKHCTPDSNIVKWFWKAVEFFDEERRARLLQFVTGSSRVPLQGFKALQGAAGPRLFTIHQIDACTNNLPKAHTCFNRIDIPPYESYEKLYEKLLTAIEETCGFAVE

Compound in the assay: Cc1cc(ccc1-c1ccccc1)C(=O)N1CCCN(CC1)C(=O)CCl [compound 10]
The experiment in a line: probe-labelled cysteine peptide fold change vs DMSO (competition) (log2 fold change); higher = less target engagement (more negative = stronger competition). Conditions: 10 µM; THP-1; incubation time: 4 h.
On to “SCCPDH_Q8NBX0_238_WPISYCR (UniProt Q8NBX0)”, for which the “probe-labelled cysteine peptide fold change” value was -0.242. For the target “SMYD3_Q9H7B4_261+263_DQYCFECDCFR (UniProt Q9H7B4)”, the “probe-labelled cysteine peptide fold change” value was -0.0235. The same measure for “RSBN1_Q5VWQ0_318_DEQLCR (UniProt Q5VWQ0)”: -0.206; for “SMC3_Q9UQE7_1134_CDPAPFYLFDEIDQALDAQHR (UniProt Q9UQE7)”: 0.416. The same measure for “SATB1_Q01826_91_GTMLPVFCVVEHYENAIEYDCKEEHAEFVLVR (UniProt Q01826)”: -0.0836. As for “SLC25A5_P05141_257_GTDIMYTGTLDCWRK (UniProt P05141)”, the “probe-labelled cysteine peptide fold change” value was -0.0476. With “SNRNP200_O75643_1278_VVSDRWLSCETQLPVSFR (UniProt O75643)”, the “probe-labelled cysteine peptide fold change” value was -0.0123. The value for “RPL11_P62913_150_TGCIGAK (UniProt P62913)” was -0.0968; that for “SMYD5_Q6GMV2_136_LAATEQYHQVLCPGPSQDDPLHPLNK (UniProt Q6GMV2)” was -0.0142. For the target “RPL7A_P62424_182_MGVPYCIIK (UniProt P62424)”, the “probe-labelled cysteine peptide fold change” value was determined as 0.17. Take “SAP30_O75446_184_AQLVEIVGCHFR (UniProt O75446)”: the “probe-labelled cysteine peptide fold change” value was found to be 0.0105.

In the case of “SMCHD1_A6NHR9_444_YHPFLYDRETYPDDPCFPSK (UniProt A6NHR9)”, the “probe-labelled cysteine peptide fold change” value was -0.159. Take “SLC39A10_Q9ULF5_598_NYLCIEEEK (UniProt Q9ULF5)”: the “probe-labelled cysteine peptide fold change” value was -0.213.

In the case of “SLC25A28_Q96A46_49_GAGGGEAGACRPPVR (UniProt Q96A46)”, the “probe-labelled cysteine peptide fold change” value is -0.368. As for “RPS6_P62753_83_GHSCYRPR (UniProt P62753)”, the “probe-labelled cysteine peptide fold change” value was -0.077.

For “RNF214_Q8ND24_675_LVQPSELHPMACTHVLHK (UniProt Q8ND24)”, the “probe-labelled cysteine peptide fold change” value is 0.0646. The same measure for “SMURF2_Q9HAU4_706_LFTIHQIDACTNNLPK (UniProt Q9HAU4)”: -0.159; for “RNPEP_Q9H4A4_69_CLEPEGAAELR (UniProt Q9H4A4)”: 0.063. Regarding “SLC22A15_Q8IZD6_438_NVGLGTCSMFSR (UniProt Q8IZD6)”, the “probe-labelled cysteine peptide fold change” value was 0.0942.

Take “RNF31_Q96EP0_473_LSAPLPSSCGDPEK (UniProt Q96EP0)”: the “probe-labelled cysteine peptide fold change” value was -0.208. The value for “RTN4IP1_Q8WWV3_130_DVSGVVMECGLDVK (UniProt Q8WWV3)” was 0.0949. With “RTN3_O95197-3_42_SCSSSCAVHDLIFWR (UniProt O95197)”, the “probe-labelled cysteine peptide fold change” value is -2.02. For “SEC63_Q9UGP8_295_KNEPPLTCPYSLK (UniProt Q9UGP8)”, the “probe-labelled cysteine peptide fold change” value was -0.404. With “RPS6KA1_Q15418_432_ETIGVGSYSECKR (UniProt Q15418)”, the “probe-labelled cysteine peptide fold change” value is -1.06. For “SEMA4A_Q9H3S1_547_GNPEWACASGPMSR (UniProt Q9H3S1)”, the “probe-labelled cysteine peptide fold change” value was -0.0882. The same measure for “SLC9A3R1_O14745_206_IVEVNGVCMEGK (UniProt O14745)”: 0.165. Consider “SAE1_Q9UBE0_295_YCFSEMAPVCAVVGGILAQEIVK (UniProt Q9UBE0)”, for which the “probe-labelled cysteine peptide fold change” value is -0.252. Consider “RPUSD2_Q8IZ73_246_LLAENEDVVVVDKPSSIPVHPCGR (UniProt Q8IZ73)”, for which the “probe-labelled cysteine peptide fold change” value is -0.561. On to “SEC63_Q9UGP8_671_EQTLISMPYHVCTLK (UniProt Q9UGP8)”, for which the “probe-labelled cysteine peptide fold change” value turned out to be 0.235. As for “RPS8_P62241_182_LLACIASRPGQCGR (UniProt P62241)”, the “probe-labelled cysteine peptide fold change” value was -0.207. With “RNF214_Q8ND24_696_FWAQTNTNDTCPFCPTLK (UniProt Q8ND24)”, the “probe-labelled cysteine peptide fold change” value worked out at 0.35. On to “SATB1_Q01826_173_IQLHSCPK (UniProt Q01826)”, for which the “probe-labelled cysteine peptide fold change” value is -0.0552.
